The record followed here is the supplement of paper PMC3414501.

Assay [1] concerns S. cerevisiae SK1 pCDA2-eGFP (USY613), sporulating. In words: CDA2-GFP sporulation assay sensitivity score (z-score vs DMSO controls); higher = stronger inhibition of sporulation, active = hit call of the paper.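 Note: active if sensitivity score above 5.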
Assay [2] relates to S. cerevisiae NKY1551 his4x/his4B, sporulating. In words: HIS4 meiotic recombination assay sensitivity score (z-score vs DMSO controls); higher = stronger inhibition of sporulation/recombination, active = hit call of the paper.
The subject of assay [3] is S. cerevisiae BY4741 (wild-type), vegetative growth in YPD. The assay can be described thus: growth sensitivity score (doubling time z-score vs DMSO controls); higher = slower growth, strongly negative scores also mark growth inhibition (complete suppression), active = hit call of the paper. Put shortly:
(§1)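 Optical density of Saccharomyces cerevisiae cultures in microtiter plates was followed every 15 min for 24 hours after seeding at an OD600 of 0.065. Eight solvent-only wells were run per experiment. Growth sensitivity scores were found by subtracting the solvent-only mean from the compound mean and dividing by the solvent-only standard deviation.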

In assay [4] the test system is S. cerevisiae AD1-9 (efflux-pump deficient), vegetative growth in YPD. The description is as above. The method in brief: as §1

Each structure is given as a SMILES string. Where a name gives a salt, the structure may show the parent alone.
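Throughout, for HIS4 meiotic recombination assay sensitivity score (z-score vs DMSO controls): active if sensitivity score above 5.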

Take `Nc1nnc(-c2cccc(Cl)c2Cl)c(N)n1` [Lamotrigine] (stock concentration (mM, diluted 1:100): 10.3): in assay [1], the “CDA2-GFP sporulation assay sensitivity score” value was 0.64 (inactive). Besides, the “HIS4 meiotic recombination assay sensitivity score” value in assay [2] is -1.72 (inactive). In addition, in assay [3], the growth sensitivity score was -1.57 (inactive).
As for `CN(C)CC/C=C1/c2ccccc2COc2ccc(CC(=O)O)cc21` [Olopatadine hydrochloride] (stock concentration (mM, diluted 1:100): 12.7), in assay [1], the “CDA2-GFP sporulation assay sensitivity score” value was 1.08 (inactive). The “HIS4 meiotic recombination assay sensitivity score” value in assay [2] is -0.7 (inactive). Moreover, the growth sensitivity score in assay [3] was -0.74 (inactive).
In the case of `CC(COc1ccccc1Cc1ccccc1)N1CCCCC1` (configuration not stated) [Benproperine phosphate] (stock concentration (mM, diluted 1:100): 10), the “CDA2-GFP sporulation assay sensitivity score” value in assay [1] is 0.55 (inactive). Further, the growth sensitivity score in assay [4] is 3.29 (active); in assay [3], 6.41 (active).
With `C[C@H](CCC(=O)O)[C@H]1CC[C@H]2[C@@H]3C(=O)C[C@@H]4CC(=O)CC[C@]4(C)[C@H]3CC(=O)[C@]12C` [Dehydrocholic acid] (stock concentration (mM, diluted 1:100): 10), the “CDA2-GFP sporulation assay sensitivity score” value in assay [1] was 0.09 (inactive). Besides, the growth sensitivity score is -1.13 (inactive) in assay [4] and -0.69 (inactive) in assay [3].
On the same counts, the results for `CC(C)(C)NC(=O)[C@@H]1CN(Cc2cccnc2)CCN1C[C@@H](O)C[C@@H](Cc1ccccc1)C(=O)N[C@H]1c2ccccc2C[C@H]1O` [Indinavir sulphate] (stock concentration (mM, diluted 1:100): 8.6) are -1.29 (inactive), -2.58 and 0 (inactive).
For `CN1CCN(c2nc3cc(C(F)(F)F)ccc3n3cccc23)CC1` (stock concentration (mM, diluted 1:100): 10), in assay [2], the “HIS4 meiotic recombination assay sensitivity score” value was -0.17 (inactive). Besides, in assay [3], the growth sensitivity score was 351 (active).
`CN(CCCN1c2ccccc2CCc2ccccc21)CC(=O)c1ccc(Cl)cc1` [Lofepramine] (stock concentration (mM, diluted 1:100): 10): in assay [2], the “HIS4 meiotic recombination assay sensitivity score” value was 3.17 (inactive). Moreover, the growth sensitivity score was 51.9 (active) in assay [4] and 3.15 (active) in assay [3].
Regarding `CCCCc1oc2ccccc2c1C(=O)c1cc(I)c(OCCN(CC)CC)c(I)c1` [Amiodarone hydrochloride] (stock concentration (mM, diluted 1:100): 9.5), the “CDA2-GFP sporulation assay sensitivity score” value in assay [1] is 7.12 (inactive). In addition, the “HIS4 meiotic recombination assay sensitivity score” value in assay [2] is -0.63 (inactive). For the same molecule, the growth sensitivity score in assay [3] was 126 (active).
As for `COc1cccc2c1C(=O)c1c(O)c3c(c(O)c1C2=O)C[C@@](O)(C(=O)CO)C[C@@H]3O[C@H]1C[C@H](N)[C@H](O)[C@H](C)O1` [Doxorubicin hydrochloride] (stock concentration (mM, diluted 1:100): 9.4), in assay [1], the “CDA2-GFP sporulation assay sensitivity score” value is 0.3 (inactive). In addition, the growth sensitivity score is 83.6 (active) in assay [4] and 51 (active) in assay [3].
On the same counts, the results for `O=C1CC2(CCCC2)CC(=O)N1CCNCC1COc2ccccc2O1` (configuration not stated) (stock concentration (mM, diluted 1:100): 10) are 19.1 (active), 3.73 (active) and 1.45 (inactive).
Regarding `Cc1c2oc3c(C)ccc(C(=O)N[C@@H]4C(=O)N[C@H](C(C)C)C(=O)N5CCC[C@H]5C(=O)N(C)CC(=O)N(C)[C@@H](C(C)C)C(=O)O[C@@H]4C)c3nc-2c(C(=O)N[C@@H]2C(=O)N[C@H](C(C)C)C(=O)N3CCC[C@H]3C(=O)N(C)CC(=O)N(C)[C@@H](C(C)C)C(=O)O[C@@H]2C)c(N)c1=O` [Dactinomycin] (stock concentration (mM, diluted 1:100): 10), in assay [2], the “HIS4 meiotic recombination assay sensitivity score” value is 0.61 (inactive). Besides, the results for the growth sensitivity score in assay [4] and in assay [3] were -0.59 (inactive) and 1.17 (inactive), respectively.
For `CN(C)[C@@H]1C(O)=C(C(=O)NCN2CCCC2)C(=O)[C@@]2(O)C(O)=C3C(=O)c4c(O)cccc4[C@@](C)(O)[C@H]3C[C@@H]12` [Rolitetracycline] (stock concentration (mM, diluted 1:100): 10) the same measures were 3.05 (inactive), -1.77 (inactive) and -1.17 (inactive).
As to `CCc1nn(CCCN2CCN(c3cccc(Cl)c3)CC2)c(=O)n1CCOc1ccccc1` [Nefazodone] (stock concentration (mM, diluted 1:100): 9.3), in assay [1], the “CDA2-GFP sporulation assay sensitivity score” value is 5.84 (active). The “HIS4 meiotic recombination assay sensitivity score” value in assay [2] was 3 (inactive). Besides, in assay [3], the growth sensitivity score is 9.68 (active).
`CCOc1cc(N)c(Cl)cc1C(=O)NCC1CN(Cc2ccc(F)cc2)CCO1` (configuration not stated) [Mosapride citrate] (stock concentration (mM, diluted 1:100): 6.9): the “CDA2-GFP sporulation assay sensitivity score” value in assay [1] was 1.67 (inactive). Also, the growth sensitivity score is 17.2 (active) in assay [4] and 3.25 (active) in assay [3].
As to `CC(C)(O)c1ccccc1CC[C@@H](SCC1(CC(=O)O)CC1)c1cccc(/C=C/c2ccc3ccc(Cl)cc3n2)c1` [Montelukast] (stock concentration (mM, diluted 1:100): 9.6), the “HIS4 meiotic recombination assay sensitivity score” value in assay [2] is 0.61 (inactive). Further, the results for the growth sensitivity score in assay [4] and in assay [3] were 0.91 (inactive) and -1.05 (inactive), respectively.
As for `COc1ccc(C(=O)NCc2ccc(OCCN(C)C)cc2)cc1OC` [Itopride hydrochloride] (stock concentration (mM, diluted 1:100): 8.2), in assay [1], the “CDA2-GFP sporulation assay sensitivity score” value was -0.55 (inactive). Moreover, the growth sensitivity score in assay [4] is -1.3 (inactive); in assay [3], -0.67 (inactive).
Consider `C=C1/C(=C\C=C2/CCC[C@]3(C)[C@@H]([C@H](C)/C=C/[C@@H](O)C4CC4)CC[C@@H]23)C[C@@H](O)C[C@@H]1O` [Calcipotriol] (stock concentration (mM, diluted 1:100): 10.1), for which, in assay [2], the “HIS4 meiotic recombination assay sensitivity score” value is 2.61 (inactive). In addition, the growth sensitivity score in assay [3] was -0.31 (inactive).
Consider `CCCCC(=O)N(Cc1ccc(-c2ccccc2-c2nnn[nH]2)cc1)[C@H](C(=O)O)C(C)C` [Valsartan] (stock concentration (mM, diluted 1:100): 10), for which the “CDA2-GFP sporulation assay sensitivity score” value in assay [1] was 0.42 (inactive). Also, the growth sensitivity score was -1.81 (inactive) in assay [4] and -1.05 (inactive) in assay [3].
In the case of `CC[C@@]1(O)C(=O)OCc2c1cc1n(c2=O)Cc2cc3c(CN(C)C)c(O)ccc3nc2-1` [Topotecan hydrochloride] (stock concentration (mM, diluted 1:100): 9.2), the “HIS4 meiotic recombination assay sensitivity score” value in assay [2] is 0.22 (inactive). The values for the growth sensitivity score in assay [4] and in assay [3] were 4.71 (active) and -1.34 (inactive), respectively.
Turning to `CC1=C(C(=O)O)N2C(=O)[C@@H](NC(=O)[C@H](N)c3ccccc3)[C@H]2SC1` [Cephalexin monohydrate] (stock concentration (mM, diluted 1:100): 10), the “CDA2-GFP sporulation assay sensitivity score” value in assay [1] was -1.64 (inactive). Besides, the growth sensitivity score in assay [4] is -0.53 (inactive); in assay [3], 0.27 (inactive).
For `Nc1ccn([C@H]2CC[C@@H](CO)O2)c(=O)n1` [Zalcitabine] (stock concentration (mM, diluted 1:100): 10) the same measures were 1.61 (inactive), -0.86 (inactive) and -1.35 (inactive).
For `CC(=O)Nc1ccc(CC(=O)O)cc1` [Actarit] (stock concentration (mM, diluted 1:100): 10) the same measures were 0.84 (inactive), 0.98 (inactive) and -2 (inactive).
For `CCN1CCCC1CNC(=O)c1cc(S(=O)(=O)CC)c(N)cc1OC` (configuration not stated) [Amisulpride] (stock concentration (mM, diluted 1:100): 10) the same measures were -0.38 (inactive), -0.73 (inactive) and -0.22 (inactive).
With `Nc1ccc(O)c(C(=O)O)c1` [Mesalamine] (stock concentration (mM, diluted 1:100): 10), the “CDA2-GFP sporulation assay sensitivity score” value in assay [1] is -1.48 (inactive). Moreover, the growth sensitivity score is -2.51 in assay [4] and -0.33 (inactive) in assay [3].
Take `COc1cc([C@@H]2c3cc4c(cc3[C@@H](O[C@@H]3O[C@@H]5CO[C@@H](C)O[C@H]5[C@H](O)[C@H]3O)[C@H]3COC(=O)[C@H]23)OCO4)cc(OC)c1O` [Etoposide] (stock concentration (mM, diluted 1:100): 10): the “CDA2-GFP sporulation assay sensitivity score” value in assay [1] was 3.42 (inactive). Besides, the growth sensitivity score is 59.2 (active) in assay [4] and 0.01 (inactive) in assay [3].
On the same counts, the results for `C[C@]12CCC(=O)C=C1CC[C@@H]1[C@@H]2C(=O)C[C@@]2(C)[C@H]1CC[C@]2(O)C(=O)CO` [Cortisone] (stock concentration (mM, diluted 1:100): 10) are 2.53 (inactive), 0.78 (inactive) and -0.57 (inactive).
With `CNC(=N)NCCC[C@H](N)C(=O)O` [omega-N-Methylarginine] (stock concentration (mM, diluted 1:100): 9.3), the “CDA2-GFP sporulation assay sensitivity score” value in assay [1] was 1.34 (inactive). Also, the values for the growth sensitivity score in assay [4] and in assay [3] were -3.59 and -0.56 (inactive), respectively.
On the same counts, the results for `CCCc1nc(C)c2c(=O)nc(-c3cc(S(=O)(=O)N4CCN(CC)CC4)ccc3OCC)[nH]n12` [Vardenafil citrate] (stock concentration (mM, diluted 1:100): 7.2) are 4.72 (inactive), 0.43 (inactive) and -0.19 (inactive).
On the same counts, the results for `CC(=O)[C@]1(O)Cc2c(O)c3c(c(O)c2[C@@H](O[C@H]2C[C@H](N)[C@H](O)[C@H](C)O2)C1)C(=O)c1ccccc1C3=O` [Idarubicin hydrochloride] (stock concentration (mM, diluted 1:100): 9.3) are -0.06 (inactive), 174 (active) and 128 (active).
For `CN(C)CCc1c[nH]c2ccc(C[C@H]3COC(=O)N3)cc12` [Zolmitriptan] (stock concentration (mM, diluted 1:100): 10) the same measures were -0.81 (inactive), -1.29 (inactive) and -0.77 (inactive).
As to `O=C1CCc2ccc(OCCCCN3CCN(c4cccc(Cl)c4Cl)CC3)cc2N1` [Aripiprazole] (stock concentration (mM, diluted 1:100): 10), the “CDA2-GFP sporulation assay sensitivity score” value in assay [1] was -0.09 (inactive). For the same molecule, the growth sensitivity score in assay [4] is 18.5 (active); in assay [3], 117 (active).
With `CN(CCOc1ccc(NS(C)(=O)=O)cc1)CCc1ccc(NS(C)(=O)=O)cc1` [Dofetilide] (stock concentration (mM, diluted 1:100): 10), the “CDA2-GFP sporulation assay sensitivity score” value in assay [1] is -0.99 (inactive). The growth sensitivity score in assay [4] was -1.59 (inactive); in assay [3], -2.19.
On the same counts, the results for `CC(=O)O[C@]1(C(C)=O)CC[C@H]2[C@@H]3C=C(C)C4=CC(=O)CC[C@]4(C)[C@H]3CC[C@@]21C` [Megestrol acetate] (stock concentration (mM, diluted 1:100): 10) are 0.75 (inactive), 38.5 (active) and 1.27 (inactive).
